Laboratory results from PubChem BioAssay AID1211 (NMMLSC, 2008).
Calls of active or inactive are those of the source. No rule for the calls is given here.

target: Estrogen receptor (Homo sapiens) (UniProt P03372); assay: ERalpha ligand binders by competition, primary screen, cell-based, Cos7 ERalpha-GFP, flow cytometry (AID 1211); settings: fluorescent ligand competition, at 10 µM, stronger effect = higher value;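 also: 0% = DMSO vehicle wells and 100% = no E2-Alexa633 signal left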
Sequence (P03372 whole entry, looked up): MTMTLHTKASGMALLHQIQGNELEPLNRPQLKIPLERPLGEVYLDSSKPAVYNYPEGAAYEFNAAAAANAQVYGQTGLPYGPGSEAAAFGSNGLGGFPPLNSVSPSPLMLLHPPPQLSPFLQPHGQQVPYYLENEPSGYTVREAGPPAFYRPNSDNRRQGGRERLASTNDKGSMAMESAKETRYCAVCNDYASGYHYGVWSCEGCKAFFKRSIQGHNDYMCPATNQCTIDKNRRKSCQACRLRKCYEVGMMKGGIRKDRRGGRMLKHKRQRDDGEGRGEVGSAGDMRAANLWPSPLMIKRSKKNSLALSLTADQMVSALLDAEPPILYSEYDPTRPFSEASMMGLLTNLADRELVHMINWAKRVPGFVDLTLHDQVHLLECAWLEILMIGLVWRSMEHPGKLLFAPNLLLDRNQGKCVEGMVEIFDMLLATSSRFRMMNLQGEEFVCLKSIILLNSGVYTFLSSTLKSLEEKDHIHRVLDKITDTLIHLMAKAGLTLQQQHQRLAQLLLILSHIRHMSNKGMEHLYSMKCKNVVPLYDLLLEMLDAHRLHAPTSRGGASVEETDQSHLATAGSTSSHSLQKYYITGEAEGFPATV

Question: With N#CC1=C(N)OC2=C(CCC/C2=C/c2ccoc2)C1c1ccoc1 (stereo not drawn) as the compound, how does the inhibition of ligand binding read?
Answer: 56% (inactive)

Question: COc1cc(C(C#N)N2N=C(c3ccccc3)CC2c2ccccc2)ccc1O (stereo not drawn) was tested. Which inhibition of ligand binding did it give?
Answer: 3% (inactive)

Question: How did the inhibition of ligand binding turn out when NS(=O)(=O)c1ccc2c(c1)C1C=CCC1C(C1CC=CCC1)N2 (stereo not drawn) was run?
Answer: 69% (active)

Question: Which inhibition of ligand binding does the source give for Cc1cc([N+](=O)[O-])c2c(c1C)C1C=CCC1C(c1ccccn1)N2 (stereo not drawn) here?
Answer: 72% (active)

Question: For O=C1c2ccccc2C(=O)N1/N=C/c1ccc(O)c(O)c1, which inhibition of ligand binding is on record?
Answer: 32% (inactive)

Question: For CCCC1=NN2C(=N)/C(=C\c3ccc(SCc4ccco4)o3)C(=O)N=C2S1, which inhibition of ligand binding is on record?
Answer: 14% (inactive)

Question: For C/C(N)=C(/C#N)C(=O)CSc1nnnn1-c1ccc(C)cc1, which inhibition of ligand binding is on record?
Answer: 9% (inactive)

Question: Which inhibition of ligand binding does the source give for COc1cc2c(cc1O)CC[n+]1cc3c(OC)c(OC)ccc3cc1-2 here?
Answer: 46% (inactive)

Question: Which inhibition of ligand binding does the source give for COc1cc(C(Nc2ccccn2)c2ccc3ccc(C)nc3c2O)cc(OC)c1O (stereo not drawn) here?
Answer: 54% (inactive)

Question: For Cc1ccc(-n2c(=O)c(C#N)cc3c(=O)n4cccc(C)c4nc32)cc1, which inhibition of ligand binding is on record?
Answer: 53% (inactive)

Question: With Cc1ccc(-c2n[nH]c(=S)n2/N=C/C=C/c2ccccc2[N+](=O)[O-])cc1 as the compound, how does the inhibition of ligand binding read?
Answer: 1% (inactive)

Question: Which inhibition of ligand binding does the source give for COc1ccc(C2Nc3ccccc3C(=O)N2c2ccc(Cl)cc2)cc1Cn1cc([N+](=O)[O-])cn1 (stereo not drawn) here?
Answer: 29% (inactive)

Question: COC(=O)C1=C(O)/C(=C\c2ccc(CNC(=O)C(=O)Nc3ccc(C)c(C)c3)o2)N=C1C was tested. Which inhibition of ligand binding did it give?
Answer: 32% (inactive)

Question: How did the inhibition of ligand binding turn out when CCCOc1ccc(-c2nn(-c3ccccc3)cc2/C=C2\SC(N)=NC2=O)cc1 was run?
Answer: 50% (inactive)

Question: For O=C(Cc1ccccc1)Nc1ccc2oc(-c3cccnc3)nc2c1, which inhibition of ligand binding is on record?
Answer: 32% (inactive)

Question: With COc1cc(C(=O)Nc2nnc(-c3sccc3C)s2)cc(OC)c1OC as the compound, how does the inhibition of ligand binding read?
Answer: 2% (active)

Question: For COc1ccc2cc3c(N)nn(C(=O)Cc4ccc(Cl)cc4)c3nc2c1, which inhibition of ligand binding is on record?
Answer: 18% (inactive)

Question: Nc1ccc(/C=C/C(=O)c2ccco2)cc1 was tested. Which inhibition of ligand binding did it give?
Answer: 9% (inactive)

Question: Which inhibition of ligand binding does the source give for O=c1cc(O)c2sc(Nc3ccc(F)cc3)nc2[nH]1 here?
Answer: 9% (inactive)

Question: How did the inhibition of ligand binding turn out when Cc1nc2cc(-c3ccsc3-n3c(C)ccc3C)[nH]n2c(=O)c1Cl was run?
Answer: 30% (inactive)

Question: Which inhibition of ligand binding does the source give for CCOC(=O)C1=C(O)/C(=C\c2ccc(CNC(=O)C(=O)Nc3ccccc3)o2)N=C1C here?
Answer: 24% (inactive)

Question: Which inhibition of ligand binding does the source give for Cc1c2cc(O)c(=O)cc-2oc2cc(O)c(O)cc12 here?
Answer: 31% (inactive)

Question: How did the inhibition of ligand binding turn out when COc1ccc(-c2cn3c(C)c(C(=O)Nc4ccncc4)sc3n2)cc1 was run?
Answer: 28% (inactive)

Question: For O=C(CSc1nnc(SCC(=O)c2ccco2)s1)c1ccco1, which inhibition of ligand binding is on record?
Answer: 14% (inactive)

Question: For COc1ccc(-n2c(SCC(=O)Nc3nccs3)nc3sc4c(c3c2=O)CCN(C)C4)cc1, which inhibition of ligand binding is on record?
Answer: 30% (inactive)

Question: O=Cc1ccc2oc3nc4n(c(=O)c3c(=O)c2c1)CCCS4 was tested. Which inhibition of ligand binding did it give?
Answer: 40% (inactive)

Question: How did the inhibition of ligand binding turn out when O=C(COC(=O)CN1C(=O)c2ccccc2C1=O)Nc1ncc(Cl)cc1Cl was run?
Answer: 7% (inactive)

Question: For Oc1c(Cl)cc(Cl)cc1Sc1cc(Cl)cc(Cl)c1O, which inhibition of ligand binding is on record?
Answer: 37% (inactive)

Question: How did the inhibition of ligand binding turn out when CCOc1ccc2nc(NC(=O)CCC(=O)c3cccs3)sc2c1 was run?
Answer: 13% (inactive)

Question: With CC1(C)CC(=O)c2c(oc3cc(O)c(O)cc23)C1 as the compound, how does the inhibition of ligand binding read?
Answer: 20% (inactive)

Question: How did the inhibition of ligand binding turn out when COc1ccc(C)cc1-n1nnnc1SCC(=O)NC(=O)NCc1ccco1 was run?
Answer: 15% (inactive)

Question: How did the inhibition of ligand binding turn out when CC(=O)Nc1ccc2[nH]c(C)cc(=O)c2c1 was run?
Answer: 27% (inactive)

Question: Which inhibition of ligand binding does the source give for Cc1ccc(C(=O)NCC(=O)OCC(=O)c2c(N)n(C)c(=O)n(C)c2=O)s1 here?
Answer: 14% (inactive)

Question: How did the inhibition of ligand binding turn out when COc1ccc(-c2ccc(=O)[nH]n2)cc1 was run?
Answer: 22% (inactive)

Question: For CC(=O)c1cccc(NC(=O)Cc2cccs2)c1, which inhibition of ligand binding is on record?
Answer: 3% (inactive)

Question: COc1ccc(-c2nc3ccc([N+](=O)[O-])cc3o2)cc1 was tested. Which inhibition of ligand binding did it give?
Answer: 28% (inactive)

Question: For CCOc1cccc2cc(-c3nnc(NCc4ccco4)s3)c(=O)oc12, which inhibition of ligand binding is on record?
Answer: 47% (inactive)

Question: For CC(Cc1ccc(O)c(O)c1)C(C)Cc1ccc(O)c(O)c1 (stereo not drawn), which inhibition of ligand binding is on record?
Answer: 47% (inactive)

Question: Which inhibition of ligand binding does the source give for CCC(=O)Nc1ccc(C(=O)Cn2nc(C(=O)O)c3ccccc3c2=O)cc1 here?
Answer: 50% (inactive)

same assay, conditions: fluorescent ligand competition, binding inhibition, at 0.1 µM, stronger effect = higher value

Question: With N#CC1=C(N)OC2=C(CCC/C2=C/c2ccoc2)C1c1ccoc1 (stereo not drawn) as the compound, how does the inhibition of ligand binding read?
Answer: 40%

Question: COc1cc(C(C#N)N2N=C(c3ccccc3)CC2c2ccccc2)ccc1O (stereo not drawn) was tested. Which inhibition of ligand binding did it give?
Answer: 3%

Question: Which inhibition of ligand binding does the source give for NS(=O)(=O)c1ccc2c(c1)C1C=CCC1C(C1CC=CCC1)N2 (stereo not drawn) here?
Answer: 17%

Question: Cc1cc([N+](=O)[O-])c2c(c1C)C1C=CCC1C(c1ccccn1)N2 (stereo not drawn) was tested. Which inhibition of ligand binding did it give?
Answer: 10%

Question: How did the inhibition of ligand binding turn out when O=C1c2ccccc2C(=O)N1/N=C/c1ccc(O)c(O)c1 was run?
Answer: 23%

Question: How did the inhibition of ligand binding turn out when CCCC1=NN2C(=N)/C(=C\c3ccc(SCc4ccco4)o3)C(=O)N=C2S1 was run?
Answer: 26%

Question: How did the inhibition of ligand binding turn out when C/C(N)=C(/C#N)C(=O)CSc1nnnn1-c1ccc(C)cc1 was run?
Answer: 14%

Question: For COc1cc2c(cc1O)CC[n+]1cc3c(OC)c(OC)ccc3cc1-2, which inhibition of ligand binding is on record?
Answer: 9%

Question: For COc1cc(C(Nc2ccccn2)c2ccc3ccc(C)nc3c2O)cc(OC)c1O (stereo not drawn), which inhibition of ligand binding is on record?
Answer: 16%

Question: With Cc1ccc(-n2c(=O)c(C#N)cc3c(=O)n4cccc(C)c4nc32)cc1 as the compound, how does the inhibition of ligand binding read?
Answer: 32%

Question: Cc1ccc(-c2n[nH]c(=S)n2/N=C/C=C/c2ccccc2[N+](=O)[O-])cc1 was tested. Which inhibition of ligand binding did it give?
Answer: 14%

Question: For COc1ccc(C2Nc3ccccc3C(=O)N2c2ccc(Cl)cc2)cc1Cn1cc([N+](=O)[O-])cn1 (stereo not drawn), which inhibition of ligand binding is on record?
Answer: 49%

Question: With COC(=O)C1=C(O)/C(=C\c2ccc(CNC(=O)C(=O)Nc3ccc(C)c(C)c3)o2)N=C1C as the compound, how does the inhibition of ligand binding read?
Answer: 31%

Question: Which inhibition of ligand binding does the source give for CCCOc1ccc(-c2nn(-c3ccccc3)cc2/C=C2\SC(N)=NC2=O)cc1 here?
Answer: 13%

Question: Which inhibition of ligand binding does the source give for O=C(Cc1ccccc1)Nc1ccc2oc(-c3cccnc3)nc2c1 here?
Answer: 44%

Question: Which inhibition of ligand binding does the source give for COc1cc(C(=O)Nc2nnc(-c3sccc3C)s2)cc(OC)c1OC here?
Answer: 75%

Question: Which inhibition of ligand binding does the source give for COc1ccc2cc3c(N)nn(C(=O)Cc4ccc(Cl)cc4)c3nc2c1 here?
Answer: 16%

Question: Nc1ccc(/C=C/C(=O)c2ccco2)cc1 was tested. Which inhibition of ligand binding did it give?
Answer: 11%

Question: O=c1cc(O)c2sc(Nc3ccc(F)cc3)nc2[nH]1 was tested. Which inhibition of ligand binding did it give?
Answer: 48%

Question: How did the inhibition of ligand binding turn out when Cc1nc2cc(-c3ccsc3-n3c(C)ccc3C)[nH]n2c(=O)c1Cl was run?
Answer: 54%

Question: How did the inhibition of ligand binding turn out when CCOC(=O)C1=C(O)/C(=C\c2ccc(CNC(=O)C(=O)Nc3ccccc3)o2)N=C1C was run?
Answer: 19%

Question: For Cc1c2cc(O)c(=O)cc-2oc2cc(O)c(O)cc12, which inhibition of ligand binding is on record?
Answer: 51%

Question: How did the inhibition of ligand binding turn out when COc1ccc(-c2cn3c(C)c(C(=O)Nc4ccncc4)sc3n2)cc1 was run?
Answer: 3%

Question: With O=C(CSc1nnc(SCC(=O)c2ccco2)s1)c1ccco1 as the compound, how does the inhibition of ligand binding read?
Answer: 28%

Question: How did the inhibition of ligand binding turn out when COc1ccc(-n2c(SCC(=O)Nc3nccs3)nc3sc4c(c3c2=O)CCN(C)C4)cc1 was run?
Answer: 24%

Question: O=Cc1ccc2oc3nc4n(c(=O)c3c(=O)c2c1)CCCS4 was tested. Which inhibition of ligand binding did it give?
Answer: 15%

Question: With O=C(COC(=O)CN1C(=O)c2ccccc2C1=O)Nc1ncc(Cl)cc1Cl as the compound, how does the inhibition of ligand binding read?
Answer: 14%

Question: With Oc1c(Cl)cc(Cl)cc1Sc1cc(Cl)cc(Cl)c1O as the compound, how does the inhibition of ligand binding read?
Answer: 28%

Question: For CCOc1ccc2nc(NC(=O)CCC(=O)c3cccs3)sc2c1, which inhibition of ligand binding is on record?
Answer: 17%

Question: With CC1(C)CC(=O)c2c(oc3cc(O)c(O)cc23)C1 as the compound, how does the inhibition of ligand binding read?
Answer: 54%

Question: How did the inhibition of ligand binding turn out when COc1ccc(C)cc1-n1nnnc1SCC(=O)NC(=O)NCc1ccco1 was run?
Answer: 26%

Question: For CC(=O)Nc1ccc2[nH]c(C)cc(=O)c2c1, which inhibition of ligand binding is on record?
Answer: 19%

Question: For Cc1ccc(C(=O)NCC(=O)OCC(=O)c2c(N)n(C)c(=O)n(C)c2=O)s1, which inhibition of ligand binding is on record?
Answer: 5%

Question: COc1ccc(-c2ccc(=O)[nH]n2)cc1 was tested. Which inhibition of ligand binding did it give?
Answer: 52%

Question: CC(=O)c1cccc(NC(=O)Cc2cccs2)c1 was tested. Which inhibition of ligand binding did it give?
Answer: 40%

Question: How did the inhibition of ligand binding turn out when COc1ccc(-c2nc3ccc([N+](=O)[O-])cc3o2)cc1 was run?
Answer: 52%

Question: For CCOc1cccc2cc(-c3nnc(NCc4ccco4)s3)c(=O)oc12, which inhibition of ligand binding is on record?
Answer: 61%

Question: With CC(Cc1ccc(O)c(O)c1)C(C)Cc1ccc(O)c(O)c1 (stereo not drawn) as the compound, how does the inhibition of ligand binding read?
Answer: 3%

Question: Which inhibition of ligand binding does the source give for CCC(=O)Nc1ccc(C(=O)Cn2nc(C(=O)O)c3ccccc3c2=O)cc1 here?
Answer: 30%
